KB-V1 MDR tox: kills drug-selected multidrug resistant KB-V1 cells | KB-V1 MDR cells viability, CellTiter-Glo, 72 h | hit rate 3.4% among 400,000 | Potency, µM (top dose mostly 46.1 µM), usual class: cytotoxic; also: potency is read from the fitted curve at half-maximal effect; % is scaled to controls: 0 for no effect and ±100 for the full control effect; nearly all actives have a fitted effect of over 60% in size
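KB-V1 cells (P-gp-expressing MDR subline of KB-3-1) in phenol-red-free DMEM with 10% FBS were exposed to library compounds over a concentration series for 72 h at 37 degrees C. Viability read by CellTiter-Glo luminescence; concentration-effect curves fitted after normalization.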
SW480 rerep: induces DNA re-replication in SW480 colon adenocarcinoma cells; SW480 DNA re-replication, Hoechst DNA content imaging, 48 h; Potency, µM (titrated, usually from 46.1 µM), for the others: at the highest dose re-replication activation, usual class: activators; hit rate 1.8% among 340,000; AID 624297; also: potency is read from the fitted curve at half-maximal effect; % of control where 0% means no effect; nearly all actives have a fitted effect of over 55% in size
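Image-based DNA-content assay: after two days of treatment, nuclei were labelled with the DNA dye Hoechst and imaged, and hits were compounds raising the count of nuclei showing high fluorescence intensity.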
DRD3 antagonist: antagonists of human D3 dopamine receptor | P35462 | D3R cells, DiscoveRx beta-arrestin luminescence, antagonist mode; hits give low values | max response, negative = inhibition, % | hit rate 2.5% among 360,000 | AID 652054; in the data active = max response below about -50%; inconclusive = no clear call, values can overlap the other calls; also: % is scaled to controls: 0 for no effect and ±100 for the full control effect
Target sequence (P35462 whole entry, looked up): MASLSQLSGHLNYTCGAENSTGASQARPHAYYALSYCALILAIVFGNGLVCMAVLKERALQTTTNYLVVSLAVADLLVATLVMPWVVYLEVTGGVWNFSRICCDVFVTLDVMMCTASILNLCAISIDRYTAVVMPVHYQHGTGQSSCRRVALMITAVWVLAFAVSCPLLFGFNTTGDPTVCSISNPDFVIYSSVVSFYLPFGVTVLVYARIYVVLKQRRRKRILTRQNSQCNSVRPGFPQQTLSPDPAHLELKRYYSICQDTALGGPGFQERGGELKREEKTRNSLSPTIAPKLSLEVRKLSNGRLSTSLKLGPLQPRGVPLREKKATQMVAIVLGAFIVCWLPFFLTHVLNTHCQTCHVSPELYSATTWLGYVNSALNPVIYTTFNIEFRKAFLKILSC
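Cells expressing the human receptor were seeded at 1500 cells/well, incubated overnight at 37 degrees C in 5% CO2, then exposed to library compounds with dopamine controls for 90 minutes at 37 degrees C before luminescent detection.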
KB-3-1 cytotox: kills parental KB-3-1 adenocarcinoma cells; AID 1347075; Potency, µM (highest dose often 46.1 µM), usual class: cytotoxic; hit rate 1.4% among 400,000; KB-3-1 viability, CellTiter-Glo ATP luminescence, 72 h; also: potency is read from the fitted curve at half-maximal effect; % is scaled to controls: 0 for no effect and ±100 for the full control effect; nearly all actives have a fitted effect of over 60% in size
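Parental KB-3-1 adenocarcinoma cells in phenol-red-free DMEM with 10% FBS were pin-treated with compounds at several concentrations, incubated 72 h at 37 °C, and viability read by CellTiter-Glo luminescence; concentration-effect curves were fitted after normalization.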
MCF10A rerep: inducers of DNA re-replication in MCF 10A breast cells; Potency, µM (titrated, usually from 46.1 µM), without a hit: top-dose activity, positive = re-replication, hits mostly activators; hit rate 2.9% among 350,000; MCF 10A DNA re-replication, Hoechst nuclear intensity, 48 h; also: potency is read from the fitted curve at half-maximal effect; % of control where 0% means no effect; nearly all actives have a fitted effect of over 50% in size
DRD3 agonist: agonists of human D3 dopamine receptor | AID 652048 | max activation, % | hit rate 0.58% among 410,000 | P35462 | D3R DiscoveRx beta-arrestin cells, luminescence, 90 min; in the data active = max activation above about 30%; also: 0% is about no effect
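Cells at 1500/well, incubated overnight, then treated with pinned compounds (dopamine as control) for 90 min at 37 degrees C. DiscoveRx reagent added for 30 - 60 minutes at room temperature; luminescence read.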
* = called active by the depositor; i = inactive; ? = inconclusive; · = no result shown. The list is not random: actives were taken first. Their share in the collection is about 8.9%. Unless noted, calls follow the shape of the dose curve; as a rule, active = well fitted curve in the direction sought with a large enough effect; inconclusive = small, poorly fitted or top-dose-only effect, or another doubt; inactive = no such curve, though single readings can be large; an effect the other way counts as inactive or inconclusive.

SMILES | KB-V1 MDR tox | SW480 rerep | DRD3 antagonist | KB-3-1 cytotox | MCF10A rerep | DRD3 agonist
CCOc1ccc(Cn2c3ccc(OC)cc3c3nc4ccccc4nc32)cc1 | i | -4% | 28 | ? | 5.8µM* | 3
CN(C)CC/C=C1/c2cc(F)ccc2CSc2ccc(F)cc21 | i | -40% | ? | i | -7% | -26
OCCC1CN(Cc2nc(-c3ccccc3)cs2)CCN1Cc1ccc(F)cc1 (stereo not drawn) | 9.2µM* | 10% | -3 | ? | ? | -23
Cn1c(=O)c2c(-c3ccccc3)n(-c3cc(Cl)c([N+](=O)[O-])cc3O)cc2n(C)c1=O | i | · | -9 | i | · | -11
CCCN1CCC(=NNc2ccc(S(=O)(=O)N(CC)CC)cc2[N+](=O)[O-])CC1 | 12µM* | ? | -23 | ? | 6% | -8
COc1cc(C2=NOC(C(=O)NCc3cccnc3)C2)cc(OC)c1OC (stereo not drawn) | i | ? | -4 | ? | 17% | 2
CCOc1ccc(N2CC(c3nc4ccccc4n3CCCOc3ccccc3OC)CC2=O)cc1 (stereo not drawn) | i | · | · | i | · | -17
Cc1ccc(-c2nc3ccccc3o2)cc1NC(=S)NC(=O)/C=C/c1ccco1 | ? | 8.2µM* | 11 | 13µM* | 7.3µM* | 3
O=C(c1cccc([N+](=O)[O-])c1)N1CCN(CCc2ccncc2)CC1 | i | · | · | i | · | -10
CC1=C(C(=O)Nc2ccc(C)cc2C)C(c2ccc(O)cc2)n2nnnc2N1 (stereo not drawn) | i | · | · | i | · | -19
CCCCC1(Br)C(=O)N(c2ccccc2)N(c2ccccc2)C1=O | ? | 1% | -9 | i | 11% | 2
COc1cc2c(cc1OC)CN(C(=O)c1ccc(Br)o1)CC2 | i | -11% | 0 | i | 1% | -3
O=C(Nc1nc(N2C(=O)c3ccccc3C2=O)n(-c2ccccc2)n1)c1ccccc1 | i | -2% | 42 | ? | -42% | 2
CCOc1ccccc1C(=O)NCC(=O)NNC(=O)c1csc(N2CCOCC2)n1 | i | · | 0 | i | · | -1
CC(=O)N1CCN(CC(O)COc2ccc(OCc3ccccc3)cc2)CC1 (stereo not drawn) | i | -1% | 4 | i | 11% | 10
COc1cccc(CC(=O)NCc2ccc3c(c2)CCN3C(C)=O)c1 | · | · | · | · | · | -2
COc1cc(C(=O)OCCc2cc3ccccc3c(=O)o2)cc(OC)c1OC | ? | 8.2µM* | 63 | 4.6µM* | 15µM* | 34*
Cc1cccc(Nc2nc(-c3ccccc3)c(C(=O)Nc3cccnc3)s2)c1 | ? | 16µM* | 10 | ? | 23µM* | 4
CCOC(=O)O[C@]1(C(=O)OCCl)CC[C@@H]2[C@H]3CCC4=CC(=O)C=C[C@]4(C)[C@@H]3[C@@H](O)C[C@@]21C | · | -5% | · | · | -1% | ·
Cc1cc(C(=O)N2CCCC(N3CCN(c4cccc(C(F)(F)F)c4)CC3)C2)c(C)o1 (stereo not drawn) | i | 18µM* | 6 | i | ? | -4
CCOc1cc(CNc2ccc3c(c2)OCCO3)cc(Br)c1OCC(N)=O | i | 4% | -21 | i | 2% | -14
COc1ccc(CCNC(=O)c2ccc(Cn3c(=O)c4ccccc4n(Cc4ccc(F)cc4Cl)c3=O)cc2)cc1OC | ? | · | · | ? | · | 4
CNc1c(C(=O)O)ccc2c1C(=O)c1ccccc1C2=O | i | -1% | -74* | ? | 5% | -45
CC(=O)N1CCc2c(sc3c2c(=O)n(CCc2ccccc2)c(=O)n3CC(=O)Nc2ccccc2F)C1 | i | · | · | i | · | -10
CCCCC(O)CN1CCC(c2ccccc2)CC1 (stereo not drawn) | i | -9% | -57* | i | 4% | 2
CC(C)(C)c1ccc(C(=O)Nc2ccc(O)c3c(=O)cc(-c4ccccc4Cl)oc23)cc1 | i | -14% | 33 | i | 0% | 119*
COc1ccc(CNC(=O)COc2ccc(F)cc2)cc1 | ? | -7% | 3 | i | -3% | 0
CN(C)c1ccc(/C=C/c2nccc3ccccc23)cc1 | i | · | · | i | · | ·
CC(=O)c1ccc(NC(=O)CN2CCC(C(=O)c3ccc4c(c3)OCCO4)CC2)cc1 | i | ? | -6 | i | -2% | -2

Screens deposited in PubChem by National Center for Advancing Translational Sciences (NCATS).
